Screening data deposited in PubChem by National Center for Advancing Translational Sciences (NCATS).
Rows were chosen to be rich in hits. Some 19% of all compounds tested hit in one or more screens of this group.
TDP1 cell CPT = qHTS for Inhibitors of human tyrosyl-DNA phosphodiesterase 1 (TDP1): qHTS in cells in presence of CPT. 420,000 compounds, 12% hits. AID 686979, 2013. chicken DT40 Tdp1-/-;hTDP1 cells + 20 nM CPT, ATP luminescence, 48 h. Potency, µM (titrated, usually from 46.2 µM), without a hit: at the top dose activity change, negative = growth inhibition, hits mostly inhibitors; further: potency means the concentration at half of the fitted maximal effect; on the % scale 0 is the no-effect control and ±100 the full control effect; nearly all actives have a fitted effect of over 55% in size
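Cell growth measured by CellTiter-Glo luminescence after a minimum 48 h, 37 C compound exposure with 20 nM CPT in Tdp1-knockout DT40 cells stably expressing hTDP1, seeded 400/well; qHTS titration format.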
IL-1B inflam inh = qHTS for Inhibitors of Inflammasome Signaling: IL-1-beta AlphaLISA Primary Screen | activity change, % at 57.5 µM | THP-1 LPS/ATP IL-1B secretion, AlphaLISA, 16 h; active compounds read low | 360,000 compounds, 4.7% hits; in the data active means activity change below about -50%; inconclusive means mostly about -30% to -49%; further: on the % scale 0 is the no-effect control and ±100 the full control effect
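THP-1 cells pretreated 1 hr with compounds (up to 57.5 uM final), then stimulated with LPS (250 ng/mL final) plus ATP (1.25 mM final); secreted IL-1B measured by AlphaLISA after 16 hr, decreased signal indicating inhibition.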
Chronic BCR inh = qHTS Assay to Find Inhibitors of Chronic Active B-Cell Receptor Signaling; ABC-DLBCL IkBa-CBG/CBR reporter, luminescence ratio, 4 h; Potency, µM (titrated, usually from 46.1 µM), inactives show top-dose activity change, negative = inhibition, most hits filed as inhibitors; 340,000 compounds, 0.05% hits; AID 493014, 2011; active means well fitted inhibition curve with a large enough effect in the signal ratio, with a control signal flat, not every such curve was filed as active; inconclusive means small, poorly fitted or top-dose-only effect, or effect the other way, or a change in a side signal; the % refers to the signal ratio;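 further: potency means the concentration at half of the fitted maximal effect; plate controls were basal doxycycline-induced cells for no effect and cells given 10 µM MG132 for full effect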
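Doxycycline induced both beetle luciferases in TMD8 lymphoma cells; IKK-driven degradation limits the IkappaBalpha-fused green signal, while red luminescence normalises for cell number and nonspecific effects. Compounds tested up to 46 uM, 4 hrs.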
SW480 rerep = A quantitative high throughput screen for small molecules that induce DNA re-replication in SW480 colon adenocarcinoma cells | Potency, µM (highest dose often 46.1 µM), inactives show top-dose re-replication activation, most hits filed as activators | 340,000 compounds, 1.8% hits | SW480 DNA re-replication, Hoechst DNA content imaging, 48 h; further: potency means the concentration at half of the fitted maximal effect; % of control where 0% means no effect; nearly all actives have a fitted effect of over 55% in size
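Quantitative HTS format with DMSO vehicle controls; 48 hr drug incubation at 37 C, then 40 min Hoechst staining and scanning imager measurement at 405 nm excitation.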
MCF10A rerep = A quantitative high throughput screen for small molecules that induce DNA re-replication in MCF 10a normal breast cells; MCF 10A DNA re-replication, Hoechst nuclear intensity, 48 h; 350,000 compounds, 2.9% hits; Potency, µM (titrated, usually from 46.1 µM), for inactives: at the highest dose activity, positive = re-replication, hits mostly activators; further: potency means the concentration at half of the fitted maximal effect; % of control where 0% means no effect; nearly all actives have a fitted effect of over 50% in size
TDP1 cell noCPT = qHTS for Inhibitors of human tyrosyl-DNA phosphodiesterase 1 (TDP1): qHTS in cells in absence of CPT; DT40 Tdp1-/- hTDP1 cells, no CPT, ATP luminescence, 48 h; Potency, µM (highest dose often 46.2 µM), without a hit: at the top dose activity change, negative = growth inhibition, most hits filed as inhibitors; 420,000 compounds, 15% hits; AID 686978, 2013; further: potency means the concentration at half of the fitted maximal effect; on the % scale 0 is the no-effect control and ±100 the full control effect; nearly all actives have a fitted effect of over 55% in size
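Growth of hTDP1-complemented DT40 Tdp1-knockout cells is measured by ATP luminescence after at least 48 hr compound exposure at 37 °C, with DMSO substituting for the 20 nM CPT used in the parallel screen.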
* = called active by the depositor; u = inconclusive; x = no result shown. Unless noted, the call rests on the fitted dose curve; in most records, active means well fitted curve in the direction sought with a large enough effect; inconclusive means small, poorly fitted or top-dose-only effect, or another doubt; inactive means no such curve, though single readings can be large; an effect the other way counts as inactive or inconclusive.

SMILES | TDP1 cell CPT | IL-1B inflam inh | Chronic BCR inh | SW480 rerep | MCF10A rerep | TDP1 cell noCPT
Cc1cccc(N2CCN(C(=O)C3CCCN(S(=O)(=O)c4ccc(Br)s4)C3)CC2)c1C (configuration not stated) | 9.2µM* | x | x | x | x | 8.2µM*
COc1cc(Br)cc(CNc2ccc(F)c([N+](=O)[O-])c2)c1O | u | -94.7* | u | -1.8% | 6.4% | u
CN(C)c1ccc(C2Nc3ccccc3C(=O)N2NS(C)(=O)=O)cc1 (configuration not stated) | -9.1% | u | 2.9% | 1.5% | -1.8% | 16.3%
CCN1CCN(CNC(=O)c2cnccn2)CC1 | 18.4µM* | 6.2 | u | 8.9% | 15.9% | -0.3%
CN(CC(=O)Nc1ccccc1Cl)C(=O)COC(=O)c1ccccc1[N+](=O)[O-] | -0.3% | 4.5 | u | -3.2% | 3.1% | -16.5%
CC(=O)Nc1ccc(NC(=O)C(C)Sc2nc3ccccc3c(=O)n2CC2CCCO2)cc1 (configuration not stated) | u | -5.2 | 1.2% | -8.5% | -4.8% | u
C[C@H](c1ccccc1)N1C[C@H](COCc2ccccc2)Oc2cc(N3CCC[C@H]3C(N)=O)ccc2S1(=O)=O | u | -7.9 | x | x | x | 16.4µM*
Cc1cccc(N2CCN(C(=O)Cn3ncc4c3-c3cc(C)ccc3OC4)CC2C)c1 (configuration not stated) | 23.1µM* | x | x | x | x | 23.1µM*
O=C(c1ccc(S(=O)(=O)N2CCCCC2)cc1)N(c1ccccn1)C1CCCCC1 | 23.1µM* | 2.4 | -21.0% | -23.6% | 10.2% | u
CC(=O)N1CCc2cc(S(=O)(=O)NCCC(=O)NCCc3ccccc3)ccc21 | u | 28.7 | u | -3.3% | 8.5% | u
Cc1cccc2c(N)c3c(nc12)N(C)CC3 | 8.2µM* | -0.3 | u | 0.4% | 14.2% | 11.6µM*
O=Cc1ccc(-c2cccc(C(=O)O)c2)o1 | 6.4% | 16.4 | u | -2.9% | -3.0% | -12.6%
CCCCN1C(=O)C(C#N)CC2=C1CC(C)(C)CC2=O (configuration not stated) | -4.0% | 4.9 | x | 5.4% | -17.7% | -5.2%
Cc1ccc(S(=O)(=O)N2CCC(C(=O)OCCOc3ccccc3)CC2)cc1C | -8.6% | 8.7 | -15.4% | -5.7% | 0.3% | 0.184µM*
COc1cc(/C=N/Nc2ccc(C(F)(F)F)cn2)ccc1O | u | -14.9 | -24.6% | 19.4% | 2.5% | u
COCCN1CCN(Cc2nc(Cc3ccc(OC)c(OC)c3)no2)CC1 | -13.8% | 2.1 | 15.1% | -7.3% | -3.3% | 15.2%
CSc1nnc(-c2ccco2)n1-c1ccccc1 | 18.4µM* | 5.5 | u | -1.4% | -2.2% | u
O=C(Nc1cccc(Cl)c1)N1CCc2ccccc2C1 | u | -18.9 | u | -3.6% | -3.6% | u
COc1ccc(N2C(=O)C(OC(C)=O)C2c2ccc(C)cc2)cc1 (configuration not stated) | -4.3% | 26.9 | 5.5% | 2.5% | 6.5% | u
COc1ccc(NC(=O)c2ccc(-c3ccc(-c4noc(C)n4)cc3C)cc2)cc1OCCN(C)C | 5.17µM* | x | x | x | x | 2.59µM*
O=C(c1cc2n(n1)C(C(F)(F)F)CC(c1ccco1)N2)N1CCc2ccccc2C1 (configuration not stated) | u | -7.7 | 7.2% | 12.7% | u | 18.4µM*
CC(C)c1ccc2occ(CC(=O)Nc3cccc(C(F)(F)F)c3)c2c1 | u | x | x | x | x | 29.1µM*
CCOC(=O)c1c(NC(=O)CSc2cccc[n+]2[O-])sc(C(=O)Nc2ccccc2)c1C | u | u | u | -8.2% | -0.9% | 18.4µM*
COc1ccc(-c2nnc(SCc3nnc(-c4ccc(Cl)cc4)o3)n2-c2ccccc2)cc1 | 16.4µM* | -28.2 | x | u | u | 16.4µM*
O=C(O)c1ccc(N/N=C/c2cc3ccccc3nc2Cl)cc1 | -15.6% | 17.9 | u | u | 8.2µM* | u
SMILES | TDP1 cell CPT | IL-1B inflam inh | Chronic BCR inh | SW480 rerep | MCF10A rerep | TDP1 cell noCPT
COc1ccc(C2c3c(-c4ccccc4O)n[nH]c3C(=O)N2CCc2ccccc2)cc1 (configuration not stated) | u | x | x | x | x | 16.4µM*
CCn1cc(-c2cc(C(=O)O)c3ccccc3n2)cn1 | 9.2µM* | 38.2 | -3.6% | -3.6% | -7.3% | u
COc1cccc(CN(C)C(=O)c2ccc(Cl)c(S(=O)(=O)N3CCCCCC3)c2)c1OC | u | -53.3* | x | -23.0% | 6.8% | u
O=C(/C=C/c1ccccc1Cl)N1CCCN(C(=O)/C=C/c2ccccc2Cl)CC1 | 18.4µM* | -27.3 | 3.2% | 3.3% | 29.5% | 20.6µM*
COc1ccc(Cc2nnc(NCCO)[nH]c2=O)cc1 | -1.1% | 7.5 | -22.9% | -19.1% | 0.5% | 19.8%
CCOC(=O)[C@]12CCC=C1N(CCC1=CCCCC1)C(=O)[C@H](CC(=O)N1CCCC1)C2 | 23.1µM* | 25.5 | x | x | x | u
CCOC(=O)c1c(NC(=O)CSc2nnc(-c3ccccc3)o2)sc(C(C)=O)c1C | 16.4µM* | 12.3 | u | 1.7% | 16.3% | 23.1µM*
Cc1cc(SCC(=O)Nc2cccc(S(=O)(=O)NC3=NCCCCC3)c2)nc2ccccc12 | u | -57.4* | u | u | 7.3% | u
COC(=O)C(CCSC)NC(=O)Cn1ncc2c([nH]c3ccccc32)c1=O (configuration not stated) | 11.0% | x | x | x | x | -6.6%
